Shown are actives, neighbours in structure and some others; about 10% of the full set was active somewhere.
HP1b binding inh = blocks HP1-beta chromodomain binding to methylated histone tails | P83916 | 390,000 compounds, 0.56% hits | AID 540317 | Potency, µM (top dose mostly 114 µM), for inactives: top-dose activity change, negative = inhibition, most hits filed as inhibitors | AlphaScreen HP1-beta / biotin-H3K9me3 peptide binding; also: potency is read from the fitted curve at half-maximal effect; nearly all actives have a fitted effect of over 70% in size
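Compound inhibition of the preformed complex between 50 nM HP1-beta and 50 nM biotinylated H3K9me3 peptide was read by AlphaScreen. Buffer was PBS pH 7.4 with 0.01% Tween-20. Incubations ran 30 min at room temperature, with 10 ug/mL donor/acceptor beads.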
Six1-Eya2 blk = Six1/Eya2 interaction inhibition. Q15475+O00167. AlphaScreen GST-Six1/His-Eya2 binding, biochemical; stronger effect = lower value. activity change, % (no concentration beside the values). 360,000 compounds, 0.56% hits. AID 651725; in the data active = activity change below about -65%; inconclusive = mostly about -30% to -63%; also: % is scaled to controls: 0 for no effect and ±100 for the full control effect
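Compounds are tested against tagged Six1 and Eya2 proteins bridged by glutathione donor and nickel acceptor beads; after a one-hour incubation at 37 °C without light, AlphaScreen emission is recorded.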
CtBP-E1A inh = inhibitors of CtBP/E1A interaction. activity change, % (concentration not given with the values). AID 651724. 340,000 compounds, 0.49% hits. AlphaScreen GST-E1A/His-CtBP binding, 1536-well; stronger effect = lower value; in the data active = activity change below about -65%; inconclusive = mostly about -30% to -63%; also: % is scaled to controls: 0 for no effect and ±100 for the full control effect
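AlphaScreen with 125 nM GST-E1A and 125 nM His-CtBP (5X stocks) in Tris pH 8.0, 300 mM NaCl, BSA, Tween 20, TCEP. Compounds preincubated 2 h at 37 deg C, then glutathione donor/nickel acceptor beads added for 1 h at 37 deg C in dark.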
G9a block = inhibitors of human histone lysine methyltransferase G9a; Q96KQ7; G9a H3K9 monomethylation, AlphaScreen, 2 h; Potency, µM (top dose mostly 102 µM), for inactives: top-dose activity, negative = inhibition, usual class: inhibitors; 350,000 compounds, 8.8% hits; AID 504332; also: potency is read from the fitted curve at half-maximal effect; % is scaled to controls: 0 for no effect and ±100 for the full control effect; nearly all actives have a fitted effect of over 75% in size
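Compounds were preincubated with 20 nM G9a for 15 min, after which biotinylated H3K9 peptide (500 nM) and SAM (20 uM) started a 2 h room-temperature reaction. Monomethylated product was quantified by antibody-based AlphaScreen chemiluminescence.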
BAZ2B block = BAZ2B (human) inhibition | AlphaScreen BAZ2B-H3K14Ac peptide displacement | Potency, µM (series often up to 114 µM), without a hit: at the highest dose activity change, negative = inhibition, usual class: inhibitors | 360,000 compounds, 4.4% hits | Q9UIF8; also: potency is read from the fitted curve at half-maximal effect; % is scaled to controls: 0 for no effect and ±100 for the full control effect; nearly all actives have a fitted effect of over 60% in size
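Inhibition is scored as reduced AlphaScreen emission. The BAZ2B/b-H3(5-23)K14Ac complex (50 nM each) in PBS pH 7.4, 0.01% Tween-20 meets compound (up to 110 uM) for 30 min at RT before bead addition.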
JMJD2A Tudor inh = inhibitors of human JMJD2A Tudor domain. O75164. AID 504339. AlphaScreen JMJD2A-Tudor / H3K4me3 peptide binding. 390,000 compounds, 4.4% hits. Potency, µM (doses to about 114 µM), for inactives: top-dose activity change, negative = inhibition, actives largely listed as inhibitors; also: potency is read from the fitted curve at half-maximal effect; % is scaled to controls: 0 for no effect and ±100 for the full control effect; nearly all actives have a fitted effect of over 50% in size
Target sequence (O75164 whole entry, looked up, the tested form may be a part): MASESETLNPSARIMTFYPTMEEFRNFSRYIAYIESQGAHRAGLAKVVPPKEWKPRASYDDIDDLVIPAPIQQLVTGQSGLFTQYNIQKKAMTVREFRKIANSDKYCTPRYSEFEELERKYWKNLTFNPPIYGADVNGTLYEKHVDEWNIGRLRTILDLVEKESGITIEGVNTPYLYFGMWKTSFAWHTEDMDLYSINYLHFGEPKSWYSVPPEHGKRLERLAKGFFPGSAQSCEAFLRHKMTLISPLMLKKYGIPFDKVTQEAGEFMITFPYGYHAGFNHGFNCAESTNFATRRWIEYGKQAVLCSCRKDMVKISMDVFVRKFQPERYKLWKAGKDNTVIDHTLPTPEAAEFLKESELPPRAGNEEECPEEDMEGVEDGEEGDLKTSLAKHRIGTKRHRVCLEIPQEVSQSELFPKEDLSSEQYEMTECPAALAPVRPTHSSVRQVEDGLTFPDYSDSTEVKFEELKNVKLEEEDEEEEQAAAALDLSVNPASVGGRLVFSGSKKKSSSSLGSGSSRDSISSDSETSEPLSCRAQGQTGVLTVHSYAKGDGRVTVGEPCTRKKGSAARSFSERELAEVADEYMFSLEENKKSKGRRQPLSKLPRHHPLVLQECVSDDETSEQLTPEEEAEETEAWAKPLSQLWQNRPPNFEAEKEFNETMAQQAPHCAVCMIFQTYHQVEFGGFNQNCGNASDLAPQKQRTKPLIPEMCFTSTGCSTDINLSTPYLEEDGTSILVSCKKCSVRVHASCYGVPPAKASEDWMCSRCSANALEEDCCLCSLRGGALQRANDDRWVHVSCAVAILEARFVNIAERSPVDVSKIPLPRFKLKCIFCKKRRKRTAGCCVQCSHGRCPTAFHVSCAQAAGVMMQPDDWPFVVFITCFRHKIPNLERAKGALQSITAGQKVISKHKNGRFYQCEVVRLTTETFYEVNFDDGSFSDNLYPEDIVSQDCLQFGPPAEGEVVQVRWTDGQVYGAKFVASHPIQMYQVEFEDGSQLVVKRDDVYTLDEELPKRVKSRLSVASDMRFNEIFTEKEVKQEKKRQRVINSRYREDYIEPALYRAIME
* marks the source's active call; other numbers are inactive results; [ ] = dose if it differs, or a comment. Unless noted, calls follow the shape of the dose curve; as a rule, active = well fitted inhibition curve with a large enough effect; inconclusive = small, poorly fitted or top-dose-only effect; inactive = no such curve, though single readings can be large or run the other way.

Screening COc1ccc(NS(=O)(=O)c2cccc(C(=O)NNC(=O)NCCCl)c2)cc1 returned HP1b binding inh 21.5%, Six1-Eya2 blk 3.7, CtBP-E1A inh -6.7, G9a block 50.1µM*, BAZ2B block -49.7% and JMJD2A Tudor inh -26.3%.
`C#CCSc1nc2sc3c(c2c(=O)n1-c1cccc(OC)c1)CCN(C(C)=O)C3` gave HP1b binding inh -3.3%, G9a block inconclusive, BAZ2B block inconclusive and JMJD2A Tudor inh 89.1µM*.
Screening O=C(O/N=C\c1ccc(N2CCCCC2)c([N+](=O)[O-])c1)c1ccc(Cl)cc1Cl returned HP1b binding inh inconclusive, Six1-Eya2 blk inconclusive, CtBP-E1A inh inconclusive, G9a block 39.8µM*, BAZ2B block inconclusive and JMJD2A Tudor inh inconclusive.
`CCOC(=O)c1c(C)oc2c(Cl)cc(NS(=O)(=O)c3ccc(Cl)c(C)c3)cc12` gave HP1b binding inh 114.7%, G9a block 26.2%[59 µM], BAZ2B block 40.8% and JMJD2A Tudor inh -13.8%.
Screening O=C(CSc1nc2c(c(=O)[nH]1)CCC2)Nc1ccccc1C(F)(F)F returned HP1b binding inh 1.2%, G9a block -32.8%[59 µM], BAZ2B block -10.9% and JMJD2A Tudor inh -16.9%.
`CC(c1ccccc1)n1c(S(=O)(=O)O)nc2ccccc21` (stereo not drawn) gave HP1b binding inh 37.3%, Six1-Eya2 blk 10.4, G9a block -7.1%, BAZ2B block 1.7% and JMJD2A Tudor inh -28.3%.
For O=C(NC1CC1)c1sc2cc([N+](=O)[O-])ccc2c1Cl the results were HP1b binding inh 7.4%, Six1-Eya2 blk -12.0, CtBP-E1A inh 8.5, G9a block -3.6%, BAZ2B block -29.5% and JMJD2A Tudor inh -8.9%.
CCC1CN(C(=O)N2CCC(C(=O)NCCc3ccc(C)cc3)CC2)c2ccccc2O1 (stereo not drawn) was read as HP1b binding inh 11.5%, G9a block 4.8%[59 µM], BAZ2B block -11.1% and JMJD2A Tudor inh -13.2%.
For O=C1C(=Cc2cccs2)C(=O)c2ccccc21 the results were HP1b binding inh -5.3%, Six1-Eya2 blk 9.1, CtBP-E1A inh -13.1, G9a block -45.0%[59 µM], BAZ2B block -30.1% and JMJD2A Tudor inh -31.4%.
Cc1ccccc1N(Cc1cc(=O)[nH]c2ccccc12)C(=O)C(C)C was read as HP1b binding inh -4.5%, Six1-Eya2 blk 0.0, CtBP-E1A inh 1.6, G9a block 79.4µM*, BAZ2B block -1.2% and JMJD2A Tudor inh -17.3%.
Screening O=C(NNc1cccc(Cl)n1)c1ccc(Cl)cc1Cl returned HP1b binding inh 46.6%, Six1-Eya2 blk 4.2, CtBP-E1A inh 2.7, G9a block 3.5%[59 µM], BAZ2B block 8.5% and JMJD2A Tudor inh 5.3%.
For CCn1c2ccccc2c2cc(NC(=O)CNCC3CCCO3)ccc21 (stereo not drawn) the results were HP1b binding inh inconclusive, Six1-Eya2 blk -0.6, G9a block 12.6µM*, BAZ2B block 50.1µM* and JMJD2A Tudor inh -27.1%[11.4 µM].
COC(=O)C1CSc2[nH]c(=O)sc2C1c1ccc(OC)c(OC)c1 (stereo not drawn) was read as HP1b binding inh -4.8%, Six1-Eya2 blk -1.6, CtBP-E1A inh -4.5, G9a block 70.8µM*, BAZ2B block -28.8% and JMJD2A Tudor inh -9.0%.
Screening Cc1ccc(-c2nc(C(=O)NC3CCCCCC3)no2)cc1 returned HP1b binding inh 46.2%, Six1-Eya2 blk 7.4, CtBP-E1A inh 2.4 and JMJD2A Tudor inh 15.8µM*.
`CC(=O)N(c1ccc2oc(=O)sc2c1)S(=O)(=O)c1cccc2cccnc12` gave HP1b binding inh 22.3%, Six1-Eya2 blk -24.4, CtBP-E1A inh -14.3, G9a block 22.4µM*, BAZ2B block -19.3% and JMJD2A Tudor inh -12.0%.
`Cc1ccc(N(C)C(=O)Cn2nc(Cc3ccncc3)c3ccccc3c2=O)cc1C` gave HP1b binding inh 46.2%, G9a block -0.5%[59 µM], BAZ2B block -12.3% and JMJD2A Tudor inh -7.6%.
Screening CN(Cc1ccccc1)c1nc(-c2ccc(F)cc2)cc(C(F)(F)F)n1 returned HP1b binding inh 295.3%, G9a block 353.1%[59 µM], BAZ2B block 312.2% and JMJD2A Tudor inh 279.9%.
Screening O=C(O)CSc1cc(NS(=O)(=O)c2ccc(Cl)cc2)c2ccccc2c1O returned HP1b binding inh 20µM*, Six1-Eya2 blk -26.6, CtBP-E1A inh inconclusive, G9a block 3.98µM*, BAZ2B block 50.1µM* and JMJD2A Tudor inh 25.1µM*.
`COc1ccc(C(=O)/C=C/Nc2ccc(S(=O)(=O)Nc3cc(OC)nc(OC)n3)cc2)c(OC)c1` gave HP1b binding inh 9.7%, Six1-Eya2 blk inconclusive, CtBP-E1A inh -29.7, G9a block 25.1µM*, BAZ2B block -21.6% and JMJD2A Tudor inh -26.4%.
NC(=O)c1nsc(C(=O)N(CC(=O)NC2CCCCC2)Cc2ccc3c(c2)OCO3)c1N was read as HP1b binding inh 21.3% and JMJD2A Tudor inh -21.3%.
Cc1ccc(Cn2c(C)c(CNCc3ccccc3F)c(C(=O)O)c2C)cc1 was read as HP1b binding inh 18.0%, G9a block 3.5%[59 µM], BAZ2B block -15.7% and JMJD2A Tudor inh -9.1%.
CCOC(=O)c1c(NC(=O)CSc2nnc(-c3cccnc3)o2)sc(C(C)=O)c1C was read as HP1b binding inh inconclusive, Six1-Eya2 blk -8.8, CtBP-E1A inh -4.3, G9a block 9.8%[59 µM], BAZ2B block inconclusive and JMJD2A Tudor inh 17.8µM*.
For Cc1cccc(-n2cc(CN(C)Cc3nccn3C)c(-c3cccc(F)c3)n2)c1 the results were HP1b binding inh inconclusive, Six1-Eya2 blk 0.0, G9a block 15.8µM*, BAZ2B block inconclusive and JMJD2A Tudor inh 39.8µM*.
CCn1cc2nc(SCC(=O)Nc3ccc(C)cc3C)n(Cc3ccc(C)cc3)c(=O)c2n1 was read as HP1b binding inh 34.4%, G9a block -29.4%[59 µM], BAZ2B block inconclusive and JMJD2A Tudor inh -33.4%.
`CCCC(=O)NNC(=O)CCC(=O)Nc1ccccc1Cl` gave HP1b binding inh 28.2%, Six1-Eya2 blk 2.5, CtBP-E1A inh 1.6, G9a block -4.2%, BAZ2B block -10.0% and JMJD2A Tudor inh -9.4%.
`COc1ccc(NC(=O)C2=C(C)Nc3ncnn3C2c2ccc(O)cc2)cc1` (stereo not drawn) gave HP1b binding inh 19.9%[57 µM], G9a block 9.8%[59 µM], BAZ2B block -12.5% and JMJD2A Tudor inh -3.8%.
Screening Cc1ccc(C(=O)Nc2ccc3oc(-c4ccccc4C)nc3c2)cc1 returned HP1b binding inh 51.5%, G9a block 1.7%[59 µM], BAZ2B block -11.6% and JMJD2A Tudor inh -3.3%.
